Inconclusive results are not listed. Activity calls are given as the source filed them. Unless noted, calls follow the shape of the dose curve; as a rule, active = well fitted curve in the direction sought with a large enough effect; inconclusive = small, poorly fitted or top-dose-only effect, or another doubt; inactive = no such curve, though single readings can be large; an effect the other way counts as inactive or inconclusive.
Tests used:
[1] = AP1 Signaling Pathway (AID 357; active = well fitted curve in either direction with a large enough effect, not every such curve was filed as active;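 also: ME-180 reporter cells stimulated with EGF at its EC50 level; % is scaled to controls: 0 for no effect and ±100 for the full control effect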); conditions: ME-180 (cervical carcinoma) AP-1-bla reporter, EGF-induced, beta-lactamase ratio, 5 h; at 38 µM (top of the series)
In short: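 Titration-series screen for positive or negative modulators of EC50 EGF-induced signaling in ME-180 cells carrying an AP-1-driven beta-lactamase reporter. After 5 hours at 37 degrees Celsius, CCF4 460nm/530nm emission ratio gave %Activity; AC50 values derived.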

[2] = target: Cytochrome P450 1A2 (Homo sapiens) (UniProt P05177); assay: p450-cyp1a2 (AID 410; calls by dose curve;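 also: -100% = full effect of reference inhibitor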)
In short: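 Human CYP1A2 (20nM) demethylated Luciferin-ME at its Km (100uM) in 100mM KPO4. After 10 min compound preincubation, NADPH regeneration ran the reaction 60 min at room temperature. Luciferin was read by luminescence, normalized to 57 uM furafylline.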

[3] = NFAT Signaling Pathway (AID 444; active = well fitted curve in either direction with a large enough effect, not every such curve was filed as active;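 also: carbachol stimulus at about its EC50 of 1 µM final; % is scaled to controls: 0 for no effect and ±100 for the full control effect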); conditions: Jurkat NFAT-bla M1, carbachol, beta-lactamase ratio, 5 h; at 38 µM (top of the series)
In short: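 Read-out: CCF4 FRET ratio (460 nm/530 nm) after 1 h RT dye loading, used for %activity and AC50 from titration series. Cells: Jurkat NFAT-β-lactamase/M1 line, treated with compound plus 1 uM carbachol for 5 h, 37 °C.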

[4] = target: Glucocorticoid receptor (Homo sapiens) (UniProt P04150); assay: GR-GFP Redistribution (AID 450;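 active = compounds whose dose series gives a full or clear partial fitted curve of increased nuclear translocation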; also: potency is read from the fitted curve at half-maximal effect); conditions: U2OS GR-GFP nuclear translocation, laser cytometry, 2 h
[5] = target: Mitogen-activated protein kinase 10 (Mus musculus) (UniProt Q61831); assay: JNK3 AlphaScreen Assay (AID 530; active = well fitted curve in either direction with a large enough effect, not every such curve was filed as active;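 also: kinase came from lysate of stimulated human HepG2 cells; signal reports phosphorylation of biotinylated GST-cJun 1-79 at Ser73 with 10 µM ATP; % is scaled to controls: 0 for no effect and ±100 for the full control effect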)
In short: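 Room-temperature AlphaScreen kinase assay; pre-activated HepG2 lysate as JNK3 source, biotin-GST-cJun(1-79) substrate, 10 uM ATP, compound 15 min preincubation.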

[6] = target: 3',5'-cyclic-AMP phosphodiesterase 4B (Homo sapiens) (UniProt Q07343); assay: qHTS Assay for Inhibitors of PDE-IV (AID 607; active = well fitted activation curve with a large enough effect in the main read-out, with a control signal flat, not every such curve was filed as active; also: % of control where 0% means no effect)
In short: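 ACTOne HEK293 cells carry a modified cAMP-gated CNG channel and express endogenous PDE4; plated 1000 cells/well, compounds up to 22.9 uM final. Membrane-potential dye fluorescence (ex 535/em 590) was read; parental cells received 10 uM forskolin + 100 uM RO 20-1724.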

[7] = target: Guanine nucleotide-binding protein G(i) subunit alpha-1 (Homo sapiens) (UniProt P63096); assay: qHTS Assay for Inhibitors of RGS12 GoLoco Motif Activity (Green Fluorophore) (AID 879);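 also: 0% = labeled peptide with Gαi1 and full inhibition = labeled peptide alone without protein; negative values mean loss of peptide binding seen as reduced polarization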
In short: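 Fluorescence polarization assay: 50 nM Gαi1 with 10 nM FITC-labeled RGS12 GoLoco peptide in 10 mM Tris pH 7.5, 150 mM NaCl, 0.1 mM GDP, 0.05% NP40, 10 min at room temperature with compound.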

[8] = qHTS Assay for Identification of Small Molecule Agonists for Thrombopoietin (TPO) Signaling Pathway (AID 917); also: % is scaled to controls: 0 for no effect and ±100 for the full control effect
In short: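 Murine Ba/F3 cells stably expressing human TPO receptor and a Glycoprotein IIb promoter–luciferase reporter were IL-3-starved overnight, then treated with compounds plus TPO (26 pM final, its EC50) for 24 hrs at 37 C; luminescence was read.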

[9] = target: Muscarinic acetylcholine receptor M1 (Rattus norvegicus) (UniProt P08482); assay: qHTS Assay for Antagonists of Acetylcholine Muscarinic M1 Receptor: Measurement of IP-One Response (AID 944); also: nearly all actives have a fitted effect of over 75% in size
In short: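 CHO cells expressing rat M1 receptor, recovered overnight, were pre-incubated 10 min with compound, then stimulated 30 min with carbachol at EC80 (200 nM) in LiCl-containing buffer, pH 7.4. IP1 accumulation was read by HTRF (620/665 nm).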

[10] = target: Pyruvate kinase (Leishmania mexicana) (UniProt Q27686); assay: qHTS Validation Assay for Inhibitors of Leishmania Mexicana Pyruvate Kinase (AID 945);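 also: 0% = DMSO only neutral control wells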
In short: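 An endpoint luciferase assay: 0.2 nM LmPYK E451W turns over 0.5 mM PEP with 0.1 mM ADP for 1 h at room temperature, pH 7.2, before PKLight addition. Values are normalized to DMSO-only wells.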

[11] = target: Alpha-galactosidase A (Homo sapiens) (UniProt P06280); assay: Counterscreen for Glucocerebrosidase Inhibitors: qHTS Assay for Human alpha-Galactosidase at pH 4.5 (AID 992); also: 0% is about no effect
In short: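 Enzyme at 2 nM final was combined with compound (0.7 nM to 77 uM) and 80 uM 4-methylumbelliferyl alpha-D-galactopyranoside in 50 mM citric acid, 0.005% Tween-20, pH 4.5. After 20 min at room temperature, fluorescence was read (Ex 365/Em 440 nm); AC50 came from Hill fits.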

[12] = target: alpha-glucosidase (Oryza sativa, rice) (UniProt Q653V4); assay: Counterscreen for Glucocerebrosidase Inhibitors: qHTS Assay for Rice alpha-Glucosidase at pH 5.0 (AID 997);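 also: 0% = full activity with enzyme and -100% = basal without enzyme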
In short: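 Rice alpha-glucosidase (4 nM final) with 400 uM 4-methylumbelliferyl-alpha-D-glucopyranoside in citrate buffer pH 5.0, 20 min at room temperature, stopped at pH 10; fluorescence 365/440 nm, compounds 0.7 nM–77 uM, AC50 from Hill fits.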

[13] = Cytometric Cell-Based qHTS for Inhibitors of the mTORC1 Signaling Pathway in MEF (Tsc2-/-, p53-/-) Cells (AID 2660);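 also: Tsc2 and p53 null MEFs carrying empty vector with compound for 24 h; percent of cells above a phospho-rpS6 to PI ratio cutoff in each well; plate controls were DMSO for no effect and rapamycin for full effect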
In short: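 Readout: Alexa-488 phospho-rpS6 (Ser235/236) intensity divided by PI intensity, thresholded against 7.5 nM rapamycin wells and reported as % positive cells. PI cell count served as the viability measure. Compound exposure was 24 hrs at 37 degree Celsius.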

[14] = High Content Imaging Cell-Based qHTS for Inhibitors of the mTORC1 Signaling Pathway in MEF (Tsc2-/-, p53-/-) Cells (AID 2666); conditions: at 38.3 µM (top of the series);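 also: percent of cells scored positive for phospho-rpS6 Ser235/236 immunostaining by imaging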
In short: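 Cells were plated, dosed with compound after 24 hrs, and incubated another 24 hrs at 37 degree Celsius. Fixed cells were immunostained for phospho-rpS6 Ser235/236 and counterstained, and the normalized signal was scored as % active cells against rapamycin and DMSO controls.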

[15] = High Content Imaging Cell-Based qHTS for Inhibitors of the mTORC1 Signaling Pathway in MEF Cells (AID 2667);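 also: Tsc2-/- p53-/- MEFs stably re-expressing wild-type Tsc2 exposed 24 h; plate controls were DMSO wells for no effect and rapamycin control wells for full effect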
In short: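 Immunofluorescence for rpS6 phosphorylation in MEFs of Tsc2-/-, p53-/- background rescued with WT Tsc2. Compound exposure lasted 24 hrs. Inhibition was scored against rapamycin-treated control wells.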

[16] = Cytometry Cell-Based qHTS for Inhibitors of the mTORC1 Signaling Pathway in MEF cells (AID 2668);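 also: Tsc2-/- p53-/- mouse embryonic fibroblasts stably re-expressing wild-type Tsc2; percent cells positive for phospho-rpS6 Ser235/236 relative to propidium iodide stain; plate controls were DMSO wells for no effect and 7.5 nM rapamycin control wells for full effect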
In short: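 WT MEFs (Tsc2-/-, p53-/- stably re-expressing WT Tsc2) in DMEM + 10% FBS received compounds 24 hrs after plating, for 24 hrs at 37 degree Celsius. Fixed cells stained with Alexa-488 anti-phospho-rpS6 Ser235/236 and propidium iodide; laser-scanning cytometry read-out.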

[17] = target: Ubiquitin carboxyl-terminal hydrolase 2 (Homo sapiens) (UniProt O75604); assay: qHTS Validation Assay for Inhibitors of Ubiquitin-specific Protease USP2a Using CHOP2 as the Reporter (AID 463106);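 also: plate controls were DMSO for no effect and full inhibition by NEM for full effect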
In short: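 10nM USP2 core + cpd, 30min RT; add 25nM Ub-CHOP2/25nM substrate; 60min RT; FI 485/531nm. Buffer Tris pH 8.0, CaCl2, BME, CHAPS. Norm. to NEM = 100% inhibition; time-zero read flags fluorescent artifacts.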

[18] = target: DNA polymerase III PolC-type (Bacillus subtilis (strain 168)) (UniProt P13267); assay: qHTS Validation Assay for the Inhibitors of DNA Replication in Gram-Positive Bacteria (AID 485295);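 also: PicoGreen fluorescence of double-stranded DNA made on primed circular M13 template; 0% = DMSO wells and -100% = EDTA-quenched background wells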
In short: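 Reconstituted B. subtilis holoenzyme (Pol III, beta clamp, SSB, primase) was preincubated with compound at room temperature, then given single-stranded circular M13Gori plus dNTPs and NTPs. EDTA-containing PicoGreen stopped the reaction, and dsDNA product was read by fluorescence.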

[19] = target: Tumor susceptibility gene 101 protein (Homo sapiens) (UniProt Q99816); assay: qHTS Validation Assay for Iinhibitors of HIV-1 Budding by Blocking the Interaction of PTAP/TSG101 (AID 485342; calls by dose curve; also: 0% is about no effect)
In short: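 Tsg101 binding domain (10 uM final) in pH 7.5 HEPES/NaCl/Tween 20/EDTA/TCEP buffer was mixed with pin-transferred compounds, then FITC-labeled PTAP peptide (50 nM final) was added; after 20 min at r.t., fluorescence polarization was read.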

[20] = qHTS Validation Assay to Find Inhibitors of Chronic Active B-Cell Receptor Signaling (AID 485345; active = well fitted curve in the direction sought with a large enough effect in the main read-out, with a control signal flat, not every such curve was filed as active;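 also: 0% = untreated basal cells and 100% = 10 µM MG-132 proteasome inhibitor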)
In short: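 Read-out: ratio of filter-corrected green (IkappaBalpha fusion) to red (native) luciferase signal in doxycycline-induced TMD8 cells after 4 h at 37C. Titration spanned 46 uM–3 nM; Data were normalised to basal cells and 10 uM MG-132 wells.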

[21] = target: Beta-2 adrenergic receptor (Homo sapiens) (UniProt P07550); assay: qHTS validation assay of beta-arrestin-biased ligands of beta2-adrenergic receptor (AID 485366); also: 0% is about no effect
In short: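 Tango cells (recombinant beta2-AR with recombinant beta-arrestin; recruitment releases tTA driving luciferase) were treated with compounds titrated up to 46 microM for 18 hr at 37 degrees C. Luminescence gave %Activity, and concentration-response curves were curve-classified.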

[22] = target: Thioredoxin reductase 1, cytoplasmic (Rattus norvegicus) (UniProt O89049); assay: qHTS Assay for Substrates of Mammalian Selenoprotein Thioredoxin Reductase 1 (TrxR1) (AID 488772);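 also: NADPH fluorescence in the first read after selenite addition and not the 8 min delta; 0% is about no effect; a drop in NADPH fluorescence below the no-compound background marks a TrxR1 substrate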
In short: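 Quantitative HTS in Tris-HCl buffer at pH 7.5 with EDTA and Tween-20, using rat TrxR1, 400 uM NADPH and 400 uM selenite (final). A fall in initial NADPH fluorescence relative to background marked substrate behaviour.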

[23] = target: Chromobox protein homolog 1 (Homo sapiens) (UniProt P83916); assay: qHTS Validation Assay for Inhibitors of HP1-beta Chromodomain Interactions with Methylated Histone Tails (AID 488953);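 also: loss of AlphaScreen luminescence from HP1-beta binding biotinylated H3K9me3 peptide; % is scaled to controls: 0 for no effect and ±100 for the full control effect; nearly all actives have a fitted effect of over 50% in size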
In short: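 HP1-beta (50 nM) was preincubated 30 min at room temperature with biotinylated H3(1-18)K9me3 peptide (50 nM) in PBS pH 7.4, 0.01% Tween-20, then with compounds 30 min. AlphaScreen signal was read after streptavidin donor/nickel chelate acceptor beads (10 ug/mL final).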

[24] = target: D(1A) dopamine receptor (Homo sapiens) (UniProt P21728); assay: HTS Assay for Allosteric Agonists of the Human D1 Dopamine Receptor: Primary Screen for Agonists (AID 488981); also: 0% is about no effect
In short: (§1)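 Calcium flux in an inducible, force-coupled HEK293 Trex D1 line (overnight at 30 C): agonist mode is the 180 s kinetic read after compound; potentiator mode is the following 180 s read after dopamine at EC20.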

[25] = target: D(1A) dopamine receptor (Homo sapiens) (UniProt P21728); assay: HTS Assay for Allosteric Agonists of the Human D1 Dopamine Receptor: Primary Screen for Potentiators (AID 488982); also: 0% is about no effect
In short: as §1

[26] = target: D(1A) dopamine receptor (Homo sapiens) (UniProt P21728); assay: HTS Assay for Allosteric Agonists of the Human D1 Dopamine Receptor: Primary Screen for Antagonists (AID 488983);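 also: calcium flux response to an EC80 dopamine challenge measured with no-wash dye; % is scaled to controls: 0 for no effect and ±100 for the full control effect; nearly all actives have a fitted effect of over 65% in size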
In short: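 Tetracycline-induced HEK293 T-REx cells expressing force-coupled D1 were plated overnight at 30 C, dye-loaded for calcium, and read kinetically. Compounds were pinned in, then an EC80 dopamine challenge followed after 180 s to reveal antagonism.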

[27] = Validation screen for small molecules that induce genotoxicity in human embryonic kidney (HEK293T) cells expressing luciferase-tagged ELG1 (AID 493106); also: 0% is about no effect
In short: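 HEK293T cells expressing luciferase-tagged ELG1 were exposed to compound or DMSO vehicle for 16 hr at 37 °C, 5% CO2. Genotoxic stress raises ELG1 levels, so increased luciferase signal after ONE-Glo addition and 30 min at room temperature marks hits.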

[28] = target: ATPase family AAA domain-containing protein 5 (Homo sapiens) (UniProt Q96QE3); assay: Validation screen for small molecules that inhibit ELG1-dependent DNA repair in human embryonic kidney (HEK293T) cells expressing luciferase-tagged ELG1 (AID 493107);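 also: cells co-treated with the DNA-damaging agent 5-fluorouridine alongside compound; % is scaled to controls: 0 for no effect and ±100 for the full control effect; inhibitors lower the ELG1-luciferase luminescence signal; nearly all actives have a fitted effect of over 70% in size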
In short: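 HEK293T cells expressing luciferase-tagged ELG1 were co-treated with 5-fluorouridine and compound or DMSO for 16 hr at 37 °C, 5% CO2. Luciferase activity was then read with ONE-Glo after 30 min at room temperature; suppressed signal indicates blocked ELG1 function.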

[29] = Nrf2 qHTS screen for inhibitors: Validation (AID 493153; active = well fitted inhibition curve with a large enough effect in the main read-out, with a control signal flat, not every such curve was filed as active; as to activity change, negative = inhibition: % of control where 0% means no effect); conditions: viability change: measured here: cytotoxicity max response
In short: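 A549 cells carrying an ARE-driven firefly luciferase reporter, in 5% FBS OPTI-MEM, were treated with compounds in concentration-response for 18-24 h at 37°C. Viability was read by CellTiter-Fluor fluorescence, then Nrf2 activity by luciferase luminescence.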

[30] = qHTS for Inhibitors of Cell Surface uPA Generation: Validation Assay (AID 493164);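 also: RAW 264.7 macrophage cells exposed to compound for 18 h; 0% is about no effect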
In short: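 RAW 264.7, 4000 cells/well, o/n plating; cpd 7-pt 1:5 dilution 2.45 nM–38.3 uM final; 18 h, 37 C/5% CO2; ATP-Lite, 5 s luminescence exposure.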

[31] = target: Peptidyl-prolyl cis-trans isomerase NIMA-interacting 1 (Homo sapiens) (UniProt Q13526); assay: qHTS Validation Assay to Find Inhibitors of Pin1 (AID 504536; active = well fitted inhibition curve with a large enough effect in the polarisation, with a control signal flat, not every such curve was filed as active; the % refers to the polarisation;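 also: 0% = full Pin1 enzyme wells and -100% = no-enzyme wells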)
In short: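 Fluorescence polarization competition: compounds (titration) displace HiFluor-488-labeled Pin1-1b peptide from Pin1 (0.3 uM final) in pH 7.5 HEPES buffer with DTT, 10 min at room temperature; %Activity normalized to no-enzyme wells, curves fitted.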

Chain of D(1A) dopamine receptor (Homo sapiens) (P21728 whole entry, looked up): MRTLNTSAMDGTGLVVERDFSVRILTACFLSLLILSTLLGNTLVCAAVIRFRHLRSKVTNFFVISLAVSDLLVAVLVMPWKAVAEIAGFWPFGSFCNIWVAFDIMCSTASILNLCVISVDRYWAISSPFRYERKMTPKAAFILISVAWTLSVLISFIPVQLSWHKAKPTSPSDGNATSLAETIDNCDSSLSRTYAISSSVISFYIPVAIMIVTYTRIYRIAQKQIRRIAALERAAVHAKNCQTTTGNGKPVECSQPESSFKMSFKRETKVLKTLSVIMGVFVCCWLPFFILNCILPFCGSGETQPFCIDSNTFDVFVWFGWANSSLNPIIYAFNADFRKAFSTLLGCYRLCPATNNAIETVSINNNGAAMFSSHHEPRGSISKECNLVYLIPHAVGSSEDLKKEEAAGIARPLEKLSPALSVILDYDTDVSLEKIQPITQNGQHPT
Chain of 3',5'-cyclic-AMP phosphodiesterase 4B (Homo sapiens) (Q07343 whole entry, looked up): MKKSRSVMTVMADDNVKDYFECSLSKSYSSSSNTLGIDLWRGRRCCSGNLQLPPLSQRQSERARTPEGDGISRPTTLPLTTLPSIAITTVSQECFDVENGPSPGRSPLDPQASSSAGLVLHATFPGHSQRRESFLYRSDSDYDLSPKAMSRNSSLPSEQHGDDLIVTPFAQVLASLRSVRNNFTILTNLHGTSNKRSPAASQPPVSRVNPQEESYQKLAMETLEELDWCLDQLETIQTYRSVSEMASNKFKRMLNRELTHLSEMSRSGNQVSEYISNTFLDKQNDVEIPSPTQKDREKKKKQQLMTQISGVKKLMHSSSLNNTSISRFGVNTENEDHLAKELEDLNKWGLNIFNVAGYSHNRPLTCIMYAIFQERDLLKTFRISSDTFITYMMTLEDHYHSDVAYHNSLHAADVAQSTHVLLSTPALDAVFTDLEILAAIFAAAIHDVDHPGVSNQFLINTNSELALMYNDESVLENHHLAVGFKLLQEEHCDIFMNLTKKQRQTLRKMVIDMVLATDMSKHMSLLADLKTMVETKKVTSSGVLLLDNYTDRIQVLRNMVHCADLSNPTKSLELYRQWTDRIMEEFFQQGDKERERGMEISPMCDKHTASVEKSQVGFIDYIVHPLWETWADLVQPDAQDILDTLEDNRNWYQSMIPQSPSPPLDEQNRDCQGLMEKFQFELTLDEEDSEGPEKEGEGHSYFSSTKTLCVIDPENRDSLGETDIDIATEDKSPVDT
Chain of Alpha-galactosidase A (Homo sapiens) (P06280 whole entry, looked up): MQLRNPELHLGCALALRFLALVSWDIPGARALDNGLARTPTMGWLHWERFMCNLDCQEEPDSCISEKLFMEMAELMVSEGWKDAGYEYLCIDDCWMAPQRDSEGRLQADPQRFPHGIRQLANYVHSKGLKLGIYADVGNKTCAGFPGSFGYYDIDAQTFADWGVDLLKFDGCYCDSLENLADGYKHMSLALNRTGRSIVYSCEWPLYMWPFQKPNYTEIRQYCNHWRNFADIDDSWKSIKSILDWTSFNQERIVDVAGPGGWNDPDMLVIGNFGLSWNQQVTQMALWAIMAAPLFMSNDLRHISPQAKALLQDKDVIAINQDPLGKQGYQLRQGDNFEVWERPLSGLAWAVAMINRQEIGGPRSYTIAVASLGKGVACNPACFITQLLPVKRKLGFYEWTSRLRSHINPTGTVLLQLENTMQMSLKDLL
Chain of ATPase family AAA domain-containing protein 5 (Homo sapiens) (Q96QE3 whole entry, looked up, the tested form may be a part): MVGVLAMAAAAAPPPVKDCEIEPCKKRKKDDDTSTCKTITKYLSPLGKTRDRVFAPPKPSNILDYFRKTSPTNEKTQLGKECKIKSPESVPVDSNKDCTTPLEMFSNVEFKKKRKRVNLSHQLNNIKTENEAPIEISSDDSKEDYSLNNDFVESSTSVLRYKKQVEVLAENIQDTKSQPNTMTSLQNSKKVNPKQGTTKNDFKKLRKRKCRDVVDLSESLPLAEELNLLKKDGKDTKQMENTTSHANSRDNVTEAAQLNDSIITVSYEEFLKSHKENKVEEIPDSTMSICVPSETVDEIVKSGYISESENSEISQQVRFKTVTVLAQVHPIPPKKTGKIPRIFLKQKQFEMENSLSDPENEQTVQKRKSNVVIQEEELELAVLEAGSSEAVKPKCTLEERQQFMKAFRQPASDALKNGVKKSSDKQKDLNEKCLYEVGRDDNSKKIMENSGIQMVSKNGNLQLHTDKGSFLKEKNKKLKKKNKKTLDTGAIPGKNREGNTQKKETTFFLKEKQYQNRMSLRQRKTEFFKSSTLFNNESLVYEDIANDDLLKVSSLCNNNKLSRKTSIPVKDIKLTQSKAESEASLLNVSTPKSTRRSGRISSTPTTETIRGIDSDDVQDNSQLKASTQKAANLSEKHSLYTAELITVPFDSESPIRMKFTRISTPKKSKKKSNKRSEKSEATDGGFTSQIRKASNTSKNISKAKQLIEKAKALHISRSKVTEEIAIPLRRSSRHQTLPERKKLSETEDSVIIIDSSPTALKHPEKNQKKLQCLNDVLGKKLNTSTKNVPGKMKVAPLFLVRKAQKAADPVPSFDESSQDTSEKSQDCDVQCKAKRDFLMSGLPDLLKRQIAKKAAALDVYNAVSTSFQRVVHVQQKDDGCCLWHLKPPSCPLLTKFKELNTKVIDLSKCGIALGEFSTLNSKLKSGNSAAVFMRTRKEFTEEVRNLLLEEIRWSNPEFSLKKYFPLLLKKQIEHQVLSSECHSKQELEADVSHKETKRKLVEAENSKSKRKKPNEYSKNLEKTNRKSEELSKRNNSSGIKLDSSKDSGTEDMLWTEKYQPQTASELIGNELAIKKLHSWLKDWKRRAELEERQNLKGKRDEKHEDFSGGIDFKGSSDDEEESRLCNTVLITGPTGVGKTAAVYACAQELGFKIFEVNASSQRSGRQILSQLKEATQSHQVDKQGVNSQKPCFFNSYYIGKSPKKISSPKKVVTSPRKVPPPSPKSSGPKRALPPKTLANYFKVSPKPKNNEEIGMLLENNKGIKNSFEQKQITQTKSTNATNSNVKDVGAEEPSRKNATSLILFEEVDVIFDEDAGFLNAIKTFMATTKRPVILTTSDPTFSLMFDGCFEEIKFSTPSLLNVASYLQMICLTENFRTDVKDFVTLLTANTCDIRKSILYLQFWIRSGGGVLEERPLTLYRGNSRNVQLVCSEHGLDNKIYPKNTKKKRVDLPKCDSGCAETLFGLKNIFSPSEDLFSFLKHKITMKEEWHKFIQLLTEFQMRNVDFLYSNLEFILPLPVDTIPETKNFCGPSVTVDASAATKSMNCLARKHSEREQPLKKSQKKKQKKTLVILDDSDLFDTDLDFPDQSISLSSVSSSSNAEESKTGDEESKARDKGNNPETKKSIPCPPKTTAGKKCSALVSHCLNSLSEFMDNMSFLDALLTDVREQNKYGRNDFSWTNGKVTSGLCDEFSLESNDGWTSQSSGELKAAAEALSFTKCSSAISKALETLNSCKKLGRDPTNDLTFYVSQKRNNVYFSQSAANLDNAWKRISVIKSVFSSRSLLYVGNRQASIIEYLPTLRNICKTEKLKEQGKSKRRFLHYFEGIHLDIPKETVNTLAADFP
Chain of Peptidyl-prolyl cis-trans isomerase NIMA-interacting 1 (Homo sapiens) (Q13526 whole entry, looked up): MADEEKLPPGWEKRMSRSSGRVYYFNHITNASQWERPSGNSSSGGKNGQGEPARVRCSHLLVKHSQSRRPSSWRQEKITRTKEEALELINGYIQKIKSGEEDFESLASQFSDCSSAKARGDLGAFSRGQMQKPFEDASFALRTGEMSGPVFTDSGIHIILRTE
Chain of Guanine nucleotide-binding protein G(i) subunit alpha-1 (Homo sapiens) (P63096 whole entry, looked up): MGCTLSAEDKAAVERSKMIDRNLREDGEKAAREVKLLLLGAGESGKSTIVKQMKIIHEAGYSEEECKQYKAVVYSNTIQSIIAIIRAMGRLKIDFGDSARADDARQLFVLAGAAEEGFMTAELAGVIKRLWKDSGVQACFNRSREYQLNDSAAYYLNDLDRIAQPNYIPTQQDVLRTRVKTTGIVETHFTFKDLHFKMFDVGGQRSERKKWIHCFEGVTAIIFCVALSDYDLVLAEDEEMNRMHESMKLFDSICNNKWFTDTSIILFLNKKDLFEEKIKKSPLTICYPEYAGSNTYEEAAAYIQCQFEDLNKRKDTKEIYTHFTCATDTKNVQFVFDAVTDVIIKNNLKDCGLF
Chain of Thioredoxin reductase 1, cytoplasmic (Rattus norvegicus) (O89049 whole entry, looked up): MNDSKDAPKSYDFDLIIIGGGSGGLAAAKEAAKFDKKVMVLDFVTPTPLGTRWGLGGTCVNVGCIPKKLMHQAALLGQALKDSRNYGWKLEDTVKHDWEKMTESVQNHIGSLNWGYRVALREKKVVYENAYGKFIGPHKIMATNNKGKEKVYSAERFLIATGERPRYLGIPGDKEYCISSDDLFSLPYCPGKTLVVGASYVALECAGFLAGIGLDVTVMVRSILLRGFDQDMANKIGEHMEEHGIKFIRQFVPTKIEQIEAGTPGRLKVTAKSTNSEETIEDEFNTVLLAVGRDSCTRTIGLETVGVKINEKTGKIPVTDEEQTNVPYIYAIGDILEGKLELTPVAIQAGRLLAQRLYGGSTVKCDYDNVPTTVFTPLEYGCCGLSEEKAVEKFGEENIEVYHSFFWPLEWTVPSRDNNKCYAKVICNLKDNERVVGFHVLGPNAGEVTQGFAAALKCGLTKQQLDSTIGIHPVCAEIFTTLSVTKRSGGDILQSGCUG
Chain of Muscarinic acetylcholine receptor M1 (Rattus norvegicus) (P08482 whole entry, looked up): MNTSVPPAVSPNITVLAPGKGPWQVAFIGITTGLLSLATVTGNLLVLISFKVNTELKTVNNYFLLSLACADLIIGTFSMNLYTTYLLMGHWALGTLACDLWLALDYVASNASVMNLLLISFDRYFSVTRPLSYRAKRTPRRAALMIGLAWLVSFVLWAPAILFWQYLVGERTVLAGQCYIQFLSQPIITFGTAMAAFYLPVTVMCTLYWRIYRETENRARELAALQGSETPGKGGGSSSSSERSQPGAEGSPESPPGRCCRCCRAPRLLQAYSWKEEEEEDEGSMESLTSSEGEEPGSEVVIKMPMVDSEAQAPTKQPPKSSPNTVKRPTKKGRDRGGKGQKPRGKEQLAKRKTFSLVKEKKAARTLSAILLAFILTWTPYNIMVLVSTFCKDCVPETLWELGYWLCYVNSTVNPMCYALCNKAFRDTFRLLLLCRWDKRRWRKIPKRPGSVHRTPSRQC

CC[N+](CC)(CC)CC
inactive: activity change, negative = inhibition [1] -0.239% | Potency [2] | activity change, negative = inhibition [3] -10.5% | Potency [4] > 46 µM | Potency [5] | Potency [6] | outcome [7] | Potency [8] | Potency [9] | Potency [10] | outcome [11] | outcome [12] | outcome [13] | outcome [14] | Potency [15] | Potency [16] | Potency [17] | Potency [18] | outcome [19] | outcome [20] | outcome [21] | outcome [22] | Potency [23] | outcome [24] | outcome [25] | outcome [26] | Potency [27] | Potency [28] | outcome [29] | outcome [30] | Potency [31]
-5.41%: viability change [29]

From PubChem BioAssay (NCATS)
